# In the library only some 7% were active in any assay of this set; here they are far more common.
# HP1b binding inh = HP1-beta chromodomain-methylated histone interaction inhibition | Potency, µM (doses to about 114 µM), usual class: inhibitors | P83916 | 390,000 tested, 0.56% active | AID 540317 | AlphaScreen HP1-beta / biotin-H3K9me3 peptide binding; also: nearly all actives have a fitted effect of over 70% in size
#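 Compound inhibition of the preformed complex between 50 nM HP1-beta and 50 nM biotinylated H3K9me3 peptide was read by AlphaScreen. Buffer was PBS pH 7.4 with 0.01% Tween-20. Incubations ran 30 min at room temperature, with 10 ug/mL donor/acceptor beads.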
# PI5P4K alpha inh = inhibitors of human PI5P4K alpha | P48426 | PI5P4Kalpha enzyme, ADP-Glo luminescence, 60 min; active compounds read low | 330,000 tested, 1.2% active | max response, %; active = max response of -50% or lower; inconclusive = between -30% and -50%; inactive = -30% or higher; also: value at the top dose of about 77 µM
#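 Controls without substrate or without enzyme flank wells where PI5P4Kalpha converts substrate using 5 microM ATP (final). Incubation lasts 60 minutes at room temperature; ADP formed is read by ADP-Glo luminescence.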
# GCN5L2 inh = GCN5L2 (KAT2A) acetyltransferase inhibition; GCN5L2 HAT assay, ThioGlo1 CoA-SH fluorescence; 390,000 tested, 0.21% active; Potency, µM (titrated, usually from 58.9 µM), hits mostly inhibitors; Q92830
#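 Compounds, pin-transferred from DMSO stocks, meet 20nM GCN5L2 for 15 min before the reaction begins with H3(1-25) peptide (75uM) and acetyl-CoA (70uM). Thiol-reactive ThioGlo1 reports CoA release over 20 min at room temperature.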
# BAZ2B block = blocks human BAZ2B; Potency, µM (doses to about 114 µM), most hits filed as inhibitors; 360,000 tested, 4.4% active; AlphaScreen BAZ2B-H3K14Ac peptide displacement; also: nearly all actives have a fitted effect of over 60% in size
#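 Compounds, titrated to a top concentration of 110 uM, were incubated 30 min at room temperature with preformed BAZ2B/acetyl-K14 H3 peptide complex (50 nM each). Proximity signal was measured by AlphaScreen after 20 min with beads.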
# JMJD2A Tudor inh = blocks the human JMJD2A Tudor domain | O75164 | 390,000 tested, 4.4% active | AID 504339 | AlphaScreen JMJD2A-Tudor / H3K4me3 peptide binding | Potency, µM (series often up to 114 µM), usual class: inhibitors; also: nearly all actives have a fitted effect of over 50% in size
# PLK1 PBD block = inhibitors of human PLK1 polo-box domain binding. Potency, µM, hits mostly inhibitors. Plk1 PBD binding of FITC phosphopeptide, fluorescence polarization. AID 720504. P53350. 360,000 tested, 2.8% active; also: series mostly up to about 57 µM; nearly all actives have a fitted effect of over 65% in size
# Target sequence (P53350 whole entry, looked up, the tested form may be a part): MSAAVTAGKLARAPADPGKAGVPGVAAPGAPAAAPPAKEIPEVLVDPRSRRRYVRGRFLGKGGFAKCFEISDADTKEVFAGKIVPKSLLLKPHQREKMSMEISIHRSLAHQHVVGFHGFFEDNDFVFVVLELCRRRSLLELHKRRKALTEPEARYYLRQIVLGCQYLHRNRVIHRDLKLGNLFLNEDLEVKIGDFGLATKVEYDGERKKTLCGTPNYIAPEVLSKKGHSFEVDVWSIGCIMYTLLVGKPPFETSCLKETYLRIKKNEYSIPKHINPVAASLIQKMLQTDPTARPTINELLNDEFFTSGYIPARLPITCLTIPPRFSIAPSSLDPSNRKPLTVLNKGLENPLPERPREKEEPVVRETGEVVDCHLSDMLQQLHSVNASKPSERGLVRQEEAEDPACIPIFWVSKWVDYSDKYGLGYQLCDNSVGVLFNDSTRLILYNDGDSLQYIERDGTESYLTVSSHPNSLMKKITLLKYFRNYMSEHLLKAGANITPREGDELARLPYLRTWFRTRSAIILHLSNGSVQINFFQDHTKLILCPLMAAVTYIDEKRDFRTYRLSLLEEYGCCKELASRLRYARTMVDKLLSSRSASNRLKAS
# Numbers stand for hits; - = inactive; ? = inconclusive; . = no result shown; [ ] = remark or other dose. Unless noted, calls follow the shape of the dose curve; as a rule, active = well fitted curve in the direction sought with a large enough effect; inconclusive = small, poorly fitted or top-dose-only effect, or another doubt; inactive = no such curve, though single readings can be large; an effect the other way counts as inactive or inconclusive.
SMILES,HP1b binding inh,PI5P4K alpha inh,GCN5L2 inh,BAZ2B block,JMJD2A Tudor inh,PLK1 PBD block
CCCCN1CC(=O)N2[C@H]3c4ccc(OC)cc4OC[C@@H]3[C@H](c3ccccc3)[C@]2(C)C1=O,-,-,-,?,-,-
N#C/C(=C\c1coc2ccccc2c1=O)C(N)=S,?,?,?,?,-,12µM
CCc1ccc(NC(=O)C(C)Sc2nc(-c3ccco3)c(C#N)c(=O)[nH]2)cc1 (configuration not stated),-,-57,-,?,?,24µM
Cn1cc(C(=O)c2ccc(Cl)cc2)cc1-c1nc2ccccc2n1C,-,-,-,?,56µM,-
COc1ccc(CCCNC(=O)C2(C)Cc3c(-c4ccc(NC(C)=O)cc4)ccnc3O2)cc1 (configuration not stated),.,-,.,.,.,-
O=C(c1c(O)cc(O)cc1O)C1c2c(cc(O)c3c2O[C@H](c2ccc(O)cc2)[C@@H](O)C3)OC1c1ccc(O)cc1 (some centres not stated),-,?,-,?,?,-
C#CCOCCOCCOCCNc1nc(N2CCN(C(=O)[C@H](CCCN=C(N)N)n3cc(C(N)[C@@H](C)CC)nn3)CC2)nc(N2CCN(C(=O)[C@H](CCCCN)n3cc([C@@H](N)CC(N)=O)nn3)CC2)n1 (some centres not stated),-,-,-,.,89.1µM,-
O=C(CN1CCC(NC(=O)C2CCCCC2)CC1)Nc1ccccc1,-,-,.,.,0.89µM,?
Fc1ccc(Cn2nnnc2C(c2ccc(Cl)cc2)N2CCSCC2)cc1 (configuration not stated),-,-,-,-,56µM,-
COc1ccccc1NS(=O)(=O)c1cc([N+](=O)[O-])ccc1N/N=C/c1c(C)[nH]c2ccccc12,-,.,-,?,-,-
CN(C)c1ccc(CN(Cc2ccco2)C(=O)c2ccco2)cc1,?,-,-,?,32µM,24µM
COc1cccc(-n2c(-c3ccc(C)cc3)cc3c2CC(C)(C)CC3=O)c1,-,.,-,11.2µM,?,.
COc1ccc(-c2ccnc3cc(C(=O)O)nn23)cc1,-,-,-,?,-,-
CCC(C)NCCOCCOc1ccc(C)cc1OC (configuration not stated),?,-,-,?,20µM,-
CCCN(C(=O)COc1cc(=O)n(CC)c2ccccc12)c1ccc(C(C)C)cc1,-,.,-,?,-,.
CCCN(C(=O)c1ccc(N2CCCC2=O)cc1)C1CCS(=O)(=O)C1 (configuration not stated),-,-,-,-,-,-
CCCCN1C(=O)C(NC(C)=O)c2cc(Br)ccc21 (configuration not stated),-,-,-,-,-,-
Nc1cc(=O)[nH]c(=S)n1-c1ccccc1,-,-,-,-,-,-
Cc1ccc(OCc2cc(=O)n3c(-c4ccccc4)csc3n2)cc1,-,.,-,-,?,.
Cc1c(C(=O)N/N=C/c2ccc(-c3ccccc3[N+](=O)[O-])o2)sc(N)c1C#N,-,-53,-,?,?,?
COc1ccc(OCc2ccc(-c3nc(C#N)c(NCc4ccccc4)o3)o2)cc1,-,.,-,?,?,.
COC(=O)c1ccc2c(=O)n(CCCCCC(=O)O)c(=S)[nH]c2c1,-,-,-,-,50.1µM,-
CCC(=C(c1ccc(O)cc1)c1ccc(OCCN(C)C)cc1)c1ccccc1,.,-,.,.,.,-
COc1ccc(NC(=O)Cn2c(=O)n(Cc3ccccc3Cl)c(=O)c3cc(OC)c(OC)cc32)cc1,-,.,-,-,-,.
CCc1cc2c(cc3c(=O)n(CC(=O)NCc4cc(Br)ccc4OC)ncn32)s1,-,.,-,-,-,.
SMILES,HP1b binding inh,PI5P4K alpha inh,GCN5L2 inh,BAZ2B block,JMJD2A Tudor inh,PLK1 PBD block
Cc1ccc([C@H]2C[C@@H](n3cc(COC(=O)c4ccccc4)nn3)[C@H](O)CN2C(=O)c2cccs2)cc1,.,-,.,.,.,-
COc1cc(NC(=O)Cn2ncc3c([nH]c4ccc(C)cc43)c2=O)cc(OC)c1OC,-,.,-,-,-,.
CCCn1c(CCC(=O)O)ccc1-c1ccccc1,?,?,-,-,35.5µM,11.9µM
CCc1nc(Nc2ccccc2O)c2oc3ccccc3c2n1,-,-,-,79.4µM,?,-
O=C(NCc1ccccc1)C(=O)Nc1nc(C23CC4CC(CC(C4)C2)C3)cs1,-,-,-,-,-,-
O=C(Nc1nc(-c2ccccc2)c(-c2ccccc2)o1)c1ccc(F)cc1,?,-,-,-,-[11.4 µM],2.99µM
Cc1ccc(S(=O)(=O)NC(=O)c2cc(C)n(CCCn3ccnc3)c2C)cc1,-,-,-,32µM,56µM,-
CC(C)CN(C(=O)CCC(=O)OCC(=O)N(C)c1ccccc1)c1c(N)n(CC(C)C)c(=O)[nH]c1=O,-,-,-,-,-,-
O=c1[nH]c(-c2cccnc2)nc2ccccc12,-,-,-,-,-,-
Cn1c(C(=O)N2CCc3ccccc3C2)cc2oc3ccccc3c21,?,-,-,?,79µM,-
CN(C)c1ccc(CN(C(=O)COc2ccc(Br)cc2)C2CCS(=O)(=O)C2)cc1 (configuration not stated),-,.,-,44.7µM,39.8µM,-
Cc1ccc(Nc2nnc(SCC(=O)NC3CC3)s2)cc1,-,-,-,-,-,-
COC(=O)c1cc2oc(C)cc2n1CC(=O)N1CCCc2ccccc21,-,-,?,89.1µM,?,-
O=C(O)c1ccn[nH]1,-,-,.,.,45µM,-
Cc1ccc(Nc2ccccc2)cc1,-,-,-,-,-,-
COc1cccc(-c2cc(C(=O)NC3CC3)c3ccccc3n2)c1,-,-,-,-,-,-
COc1ccc(S(=O)(=O)N2CCC(C(=O)NCCC(=O)Nc3cccc(Cl)c3)CC2)cc1,-,?,-,-,16µM,6.7µM
Cc1ccc(CNC(=O)C2CCC(=O)N(Cc3cccc(C(F)(F)F)c3)C2)o1 (configuration not stated),-,-,.,.,-,-
CN(C)c1ccc(NC(=O)CSc2nnc(-c3ccco3)c(-c3ccco3)n2)cc1,?,-,-,25µM,?,-
CC(Oc1ccc(F)cc1)C(=O)Nc1cccc(-c2nn[nH]n2)c1 (configuration not stated),-,-,-,-,-,21µM
ON=C1c2cc(OCCN3CCCCC3)ccc2-c2ccc(OCCN3CCCCC3)cc21,-,-,-,?,?,19µM
Cc1cccc(NC(=O)C2CCN(S(=O)(=O)c3ccc4c(c3)CCCN4C(=O)C3CCC3)CC2)c1,-,.,-,-,-,.
O=[N+]([O-])c1ccc(O)c(CN2CCCCCC2)c1,-,-,-,-,-,-
Cn1c(=O)c(-c2ccc(F)cc2)nc2cnc(N3CCOCC3)nc21,.,.,-,.,.,.
Cc1cccc(C)c1-n1nnnc1C1(C)CCC(=O)N1CCCn1ccnc1 (configuration not stated),.,-,.,.,.,-
CC(=NNC(=S)Nc1cccc(Cl)c1)c1ccccn1,?,-,.,.,25µM,-
